Assay results reported in PubChem BioAssay AID1159580 (chemical genetic matrix, 2015).
Values joined by “and” are separate entries in the source; they are usually repeats but may differ in a detail not shown here. Equal values may be shown once. About 2,000 (36%) of roughly 5,500 compounds were called active. Another 18% or so got no clear call; they are omitted. Rule as the data show it: active = normalized growth mostly below about 0.91 (no sharp cut-off); inconclusive = no clear call, values can overlap the other calls; inactive = mostly above about 0.92. The list shows a part of the results.

Experiment: chemical genetic growth profiling, strain panel (AID 1159580);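 also: tested at 20 µM; growth read once vehicle control cultures reached saturation at 30 °C; 1 = growth at the plate median or of vehicle wells; lower values mean less growth of the strain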
Details: S. cerevisiae deletion strains, growth OD

Measured: normalized growth

O=c1cccc2n1C[C@H]1CNCC2C1
inactive: locus YAL021C, strain ccr4, hits give low values 1 | locus YAL026C, strain drs2, hits give low values 1.01 | locus YAL030W, strain snc1, hits give low values 1.01 | locus YBL061C, strain skt5, hits give low values 1.01 | locus YBR009C, strain hhf1, hits give low values 0.982 | locus YBR021W, strain FUR4, hits give low values 1.03 | locus YBR023C, strain chs3, hits give low values 0.999 | locus YBR171W, strain sec66, hits give low values 0.997 | locus YBR229C, strain ROT2, hits give low values 1 | locus YBR231C, strain swc5, hits give low values 1.02 | locus YBR279W, strain paf1, hits give low values 1 | locus YCL011C, strain gbp2, hits give low values 0.99 | locus YCL016C, strain dcc1, hits give low values 0.973 | locus YCL029C, strain bik1, hits give low values 0.985 | locus YCL061C, strain MRC1, hits give low values 0.987 | locus YCL069W, strain vba3, hits give low values 1 | locus YCR088W, strain abp1, hits give low values 1 | locus YDL005C, strain med2, hits give low values 1.01 | locus YDL035C, strain GPR1, hits give low values 0.988 | locus YDL040C, strain nat1, hits give low values 1.01 | locus YDL074C, strain BRE1, hits give low values 0.984 | locus YDL101C, strain DUN1, hits give low values 1.01 | locus YDL134C, strain PPH21, hits give low values 1.03 | locus YDL185W, strain tfp1, hits give low values 0.955 | locus YDL192W, strain arf1, hits give low values 0.987 | locus YDR001C, strain nth1, hits give low values 1.01 | locus YDR069C, strain doa4, hits give low values 1.01 | locus YDR101C, strain arx1, hits give low values 0.966 | locus YDR137W, strain rgp1, hits give low values 1.02 | locus YDR150W, strain NUM1, hits give low values 1 | locus YDR159W, strain sac3, hits give low values 1 | locus YDR162C, strain NBP2, hits give low values 1.01 | locus YDR195W, strain ref2 0.999 | locus YDR297W, strain sur2, hits give low values 0.999 | locus YDR318W, strain mcm21, hits give low values 0.996 | locus YDR334W, strain swr1, hits give low values 0.999 | locus YDR335W, strain msn5, hits give low values 1.01 | locus YDR388W, hits give low values 0.992 | locus YDR392W, strain spt3, hits give low values 0.899 | locus YDR502C, strain sam2, hits give low values 1 | locus YEL003W, strain gim4, hits give low values 1 | locus YEL037C, strain rad23, hits give low values 1.01 | locus YEL061C, strain CIN8 (second series), hits give low values 1.01 | locus YEL061C, strain CIN8, hits give low values 1.01 | locus YER015W, strain faa2, hits give low values 1.01 | locus YER016W, strain bim1, hits give low values 1.01 | locus YER110C, hits give low values 0.974 | locus YER111C, strain swi4, hits give low values 0.985 | locus YER155C, strain BEM2 (second series), hits give low values 0.974 | locus YER155C, strain BEM2, hits give low values 1 | locus YER167W, strain BCK2, hits give low values 1 | locus YFR010W, strain ubp6, hits give low values 1.02 | locus YGL078C, strain dbp3, hits give low values 0.982 | locus YGL086W, strain mad1, hits give low values 0.965 | locus YGL167C, strain pmr1, hits give low values 0.994 | locus YGL173C, strain kem1, hits give low values 0.998 | locus YGL227W, strain vid30, hits give low values 1.01 | locus YGL240W, strain doc1, hits give low values 1.05 | locus YGL248W, strain PDE1, hits give low values 1.03 | locus YGL253W, strain hxk2, hits give low values 1.01 | locus YGR078C, strain PAC10, hits give low values 1.03 | locus YGR135W, strain pre9, hits give low values 1.02 | locus YGR252W, strain gcn5, hits give low values 1.1 | locus YHR013C, strain ard1, hits give low values 0.98 | locus YHR027C, strain rpn1, hits give low values 1.01 | locus YHR030C, strain SLT2, hits give low values 0.997 and 1.01 | locus YHR079C, strain IRE1 (second series), hits give low values 0.966 | locus YHR079C, strain IRE1, hits give low values 1.04 | locus YHR094C, strain hxt1, hits give low values 0.995 | locus YHR129C, strain ARP1, hits give low values 1 | locus YHR142W, strain chs7, hits give low values 0.991 | locus YHR200W, strain rpn10, hits give low values 0.979 | locus YIL066C, strain RNR3, hits give low values 1.02 | locus YIL073C, strain SPO22, hits give low values 0.947 | locus YIL125W, strain kgd1, hits give low values 0.987 | locus YIR030C, strain dcg1, hits give low values 0.992 | locus YJL092W, strain hpr5, hits give low values 1 | locus YJL095W, strain BCK1 (second series), hits give low values 1 | locus YJL095W, strain BCK1, hits give low values 1.07 and 1.01 | locus YJL115W, strain asf1, hits give low values 0.998 | locus YJL129C, strain trk1, hits give low values 1 | locus YJL134W, strain LCB3, hits give low values 0.999 | locus YJL154C, strain vps35, hits give low values 0.997 | locus YJL164C, strain tpk1, hits give low values 1 | locus YJL166W, strain qcr8, hits give low values 0.98 | locus YJL168C, strain set2, hits give low values 0.984 | locus YJL187C, strain SWE1 (second series), hits give low values 1.01 | locus YJL187C, strain SWE1, hits give low values 1.01
